We go through five compounds from PubChem BioAssay.

Structures are written as SMILES. Results filed as inconclusive are left out. The source made the active and inactive calls.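 Rule for the calls, unless noted: active = percent response above a set limit, the screen-wide mean plus 3 SD (cut at about 130% in these data); inactive = the rest.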

A short description of assay [1]: rapamycin-like changes in RPL19A-GFP expression – cell-based, S. cerevisiae, multiplex flow cytometry, primary screen (AID 1862; in the data active = percent of DMSO control GFP below about 86%;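 note: lower values mimic rapamycin by blocking the RPL19A rise seen in DMSO cells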). To be noted: S. cerevisiae RPL19A-GFP strain, flow cytometry fluorescence, 3 h; at 10 µM; stronger effect = lower value.
Assay [2] can be described thus: TOR pathway GLN3 branch reporter MEP2-GFP changes – S. cerevisiae, multiplex flow cytometry, primary screen (AID 1867;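 active = GFP response, as percent of the DMSO control, above the screen-wide mean plus 3 SD, about 139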;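 note: median GFP channel fluorescence of barcode-gated MEP2-GFP cells measured by flow cytometry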). To be noted: S. cerevisiae MEP2-GFP strain, 3 h, at 10 µM, stronger effect = higher value, 100% means same as DMSO wells.
Assay [3] can be described thus: TOR pathway RTG branch CIT2 reporter changes – S. cerevisiae, GFP fusion, multiplex flow cytometry, primary screen (AID 1870).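 Note: barcoded CIT2-GFP strain pooled with four other GFP strains with rapamycin as positive control; median GFP fluorescence per well over plate mean of DMSO wells so 100% = DMSO.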 To be noted: S. cerevisiae CIT2-GFP expression, 3 h, at 10 µM, stronger effect = higher value.
The nature of assay [4]: TOR pathway LAP4-GFP level changes – S. cerevisiae, multiplex flow cytometry, primary screen (AID 1873;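 active = GFP signal, as percent of the solvent control, above the screen mean plus 3 SD, about 149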). The conditions noted are these: S. cerevisiae LAP4-GFP expression, 3 h, at 10 µM, stronger effect = higher value.
The nature of assay [5]: yeast AGP1-GFP level changes, GLN3 branch – cell-based, multiplex flow cytometry, S. cerevisiae, primary screen (AID 1887;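 active = GFP signal above the screen-wide mean plus 3 SD, that is over about 124.5% of the solvent control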;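 note: AGP1-GFP fusion strain of S. cerevisiae within a five-strain barcoded multiplex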). The conditions noted are these: 3 h, at 10 µM, stronger effect = higher value.
Assay [6] is described as follows: reduced mouse 2C T cell binding to pMHC/ICAM-1 vesicles – MLPCN validation set, flow cytometry, LFA-1/ICAM-1 modulator project, pilot screen (AID 2523;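 active = response below a set limit, under 55% cells CD8-positive and vesicle-bound, and CD8 cells' 90th-percentile brightness under 279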;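 for vesicle binding response: mean PE anti-B7-1 fluorescence of CD8+ cells relative to row control; 100% = QL9-loaded vesicles with DMSO vehicle in the same plate row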). To be noted: 2C mouse CD8+ T cells, at 7 µM, stronger effect = lower value; double positive events: measured here: CD8+/vesicle+ event percentage.
In assay [7] the target is Integrin beta-1 (Homo sapiens) + Integrin alpha-4 (Homo sapiens) (UniProt P13612+P05556). Nature of the assay: alpha4beta1 integrin LIBS antibody binding reduction – U937 cells, HUTS-21 mAb, flow cytometry, validation set, VLA-4 allosteric modulator project, pilot screen (AID 2674;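 active = inhibition above 50%, about 3 SD of the validation set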;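 note: antibody binding induced by the VLA-4 ligand LDV present at three times its Kd; 0% = LDV ligand with antibody and no compound and 100% = antibody without LDV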). To be noted: HUTS-21 LIBS mAb binding, at 6.7 µM, stronger effect = higher value, binding induced by LDV ligand.
Sequence of Integrin beta-1 (Homo sapiens) + Integrin alpha-4 (Homo sapiens) (P05556 whole entry, looked up): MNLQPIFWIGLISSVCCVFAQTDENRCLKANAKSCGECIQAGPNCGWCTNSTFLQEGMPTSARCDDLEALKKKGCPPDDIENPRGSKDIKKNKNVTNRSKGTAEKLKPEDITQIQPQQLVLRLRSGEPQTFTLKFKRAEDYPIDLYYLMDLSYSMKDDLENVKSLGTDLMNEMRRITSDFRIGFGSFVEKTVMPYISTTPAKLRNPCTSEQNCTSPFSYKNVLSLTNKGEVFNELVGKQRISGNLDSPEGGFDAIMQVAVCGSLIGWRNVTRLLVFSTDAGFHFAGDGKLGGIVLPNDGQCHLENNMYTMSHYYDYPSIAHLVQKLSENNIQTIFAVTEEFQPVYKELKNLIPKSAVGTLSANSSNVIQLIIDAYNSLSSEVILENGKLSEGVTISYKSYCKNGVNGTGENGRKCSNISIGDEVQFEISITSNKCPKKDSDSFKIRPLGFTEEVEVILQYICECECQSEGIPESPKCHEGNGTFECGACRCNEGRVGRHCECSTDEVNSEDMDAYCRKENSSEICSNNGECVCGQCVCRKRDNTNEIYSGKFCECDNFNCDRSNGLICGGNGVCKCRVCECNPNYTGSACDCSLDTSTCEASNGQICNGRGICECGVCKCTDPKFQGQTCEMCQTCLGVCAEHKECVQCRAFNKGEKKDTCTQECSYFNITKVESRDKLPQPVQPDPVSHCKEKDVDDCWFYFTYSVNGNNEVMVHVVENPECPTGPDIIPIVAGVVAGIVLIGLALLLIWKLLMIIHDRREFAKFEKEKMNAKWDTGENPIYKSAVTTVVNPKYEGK
Sequence of Integrin beta-1 (Homo sapiens) + Integrin alpha-4 (Homo sapiens) (P13612 whole entry, looked up): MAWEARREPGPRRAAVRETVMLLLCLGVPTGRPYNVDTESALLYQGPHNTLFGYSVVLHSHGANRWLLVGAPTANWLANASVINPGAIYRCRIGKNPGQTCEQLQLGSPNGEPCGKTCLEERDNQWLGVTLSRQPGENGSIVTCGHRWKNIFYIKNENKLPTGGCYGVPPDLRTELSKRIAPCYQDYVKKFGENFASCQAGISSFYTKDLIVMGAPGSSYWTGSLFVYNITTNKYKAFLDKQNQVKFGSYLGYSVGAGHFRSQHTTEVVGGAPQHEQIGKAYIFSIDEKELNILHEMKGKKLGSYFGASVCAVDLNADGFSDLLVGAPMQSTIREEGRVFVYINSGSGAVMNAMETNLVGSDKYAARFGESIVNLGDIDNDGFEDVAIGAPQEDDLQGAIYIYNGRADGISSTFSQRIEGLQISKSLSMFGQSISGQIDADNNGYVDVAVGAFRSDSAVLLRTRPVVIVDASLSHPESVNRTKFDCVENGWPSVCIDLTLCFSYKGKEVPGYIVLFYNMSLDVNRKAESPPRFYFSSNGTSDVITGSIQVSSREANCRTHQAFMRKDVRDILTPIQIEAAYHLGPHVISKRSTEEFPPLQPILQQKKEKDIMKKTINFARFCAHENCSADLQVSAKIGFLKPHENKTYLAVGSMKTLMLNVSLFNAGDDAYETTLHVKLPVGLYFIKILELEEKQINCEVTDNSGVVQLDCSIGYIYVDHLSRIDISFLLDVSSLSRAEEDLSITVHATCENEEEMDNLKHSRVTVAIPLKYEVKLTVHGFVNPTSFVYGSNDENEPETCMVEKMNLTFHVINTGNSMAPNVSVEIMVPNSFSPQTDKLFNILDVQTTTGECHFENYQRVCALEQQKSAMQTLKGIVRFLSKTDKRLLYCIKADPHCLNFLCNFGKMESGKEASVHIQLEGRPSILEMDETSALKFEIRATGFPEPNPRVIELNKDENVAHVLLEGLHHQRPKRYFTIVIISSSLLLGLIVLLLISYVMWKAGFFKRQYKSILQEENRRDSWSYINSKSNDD

A short description of assay [8]: calorie-restriction mimetic ROS inhibitors, yeast – validation compound set, pilot screen (AID 2706;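 active = superoxide response below 65% of plate, a cut near 3 SD across the whole screen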;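 note: yeast exposed to compound for one week at 30 degrees C before staining; 100% = mean of all compound wells on the same plate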). To be noted: S. cerevisiae aging, superoxide DHE fluorescence; at 10 µM; stronger effect = lower value.
Assay [9] deals with Beta-adrenergic receptor kinase 1 (Homo sapiens) (UniProt P25098). Description: GRK2 binders displacing RNA aptamer, biochemical, validation, human GRK2, bead flow cytometry (AID 488806;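 active = aptamer binding inhibition above 30%, about 3 SD of noise from non-fluorescent compounds; inactive = inhibition at or below 30%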). The conditions noted are these: bead-bound GRK2, FAM-aptamer displacement, at 10 µM, stronger effect = higher value.
Sequence of Beta-adrenergic receptor kinase 1 (Homo sapiens) (P25098 whole entry, looked up): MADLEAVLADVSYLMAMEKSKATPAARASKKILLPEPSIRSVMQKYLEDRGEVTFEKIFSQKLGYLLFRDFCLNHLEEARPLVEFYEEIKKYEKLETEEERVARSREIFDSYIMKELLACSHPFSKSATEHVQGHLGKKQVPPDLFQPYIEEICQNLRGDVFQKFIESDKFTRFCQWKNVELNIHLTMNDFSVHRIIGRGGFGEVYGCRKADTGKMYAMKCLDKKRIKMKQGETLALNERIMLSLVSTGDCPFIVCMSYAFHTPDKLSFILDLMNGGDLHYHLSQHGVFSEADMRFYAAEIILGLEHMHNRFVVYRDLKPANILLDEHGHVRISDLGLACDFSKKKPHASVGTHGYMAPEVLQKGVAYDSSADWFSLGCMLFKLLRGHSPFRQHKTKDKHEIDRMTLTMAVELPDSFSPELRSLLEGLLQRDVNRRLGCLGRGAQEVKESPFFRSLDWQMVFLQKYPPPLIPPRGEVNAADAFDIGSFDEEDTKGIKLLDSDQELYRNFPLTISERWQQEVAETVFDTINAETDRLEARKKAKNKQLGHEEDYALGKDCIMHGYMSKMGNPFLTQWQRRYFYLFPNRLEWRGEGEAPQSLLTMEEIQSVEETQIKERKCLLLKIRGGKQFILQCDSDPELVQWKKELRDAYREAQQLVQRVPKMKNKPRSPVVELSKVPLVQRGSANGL
Assay [10] concerns the target Beta-2 adrenergic receptor (Homo sapiens) (UniProt P07550). Description: agonist-induced loss of surface beta2AR – cell-based, FAP fluorogen, flow cytometry, validation set, pilot screen (AID 504459;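 active = percent response above 42, roughly 3 SD of non-fluorescent test compounds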;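 note: agonist-driven loss of surface beta2AR via internalization measured by FAP dye flow cytometry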). The conditions noted are these: Am2.2-beta2AR cells, at 10 µM, stronger effect = higher value.
Assay [11] has as its target AP-2 complex subunit beta (Homo sapiens) (UniProt P63010). Description: beta-arrestin/AP2 interaction blockers – biochemical, validation set, GST-AP2 beads, flow cytometry, pilot screen (AID 504541;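 active = inhibition above 54%, about 3 SD of non-fluorescent compounds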;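 note: AP2 carries R879A mutation and is captured from E. coli lysate; bead-bound FITC arrestin peptide fluorescence measuring arrestin peptide binding to AP2; 0% = DMSO wells and 100% = excess unlabeled arrestin peptide control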). To be noted: FITC arrestin peptide, at 10 µM, stronger effect = higher value, AP2 beta2 appendage fragment, R879A mutant.
A short description of assay [12]: cytosolic pH regulators acting via V-ATPase – S. cerevisiae, pHLuorin, HTS validation (AID 504600; in the data active = response above about 15%;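 note: plate controls were DMSO for no effect and reference compound for full effect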). The conditions noted are these: V-ATPase proton transport, at 10 µM, stronger effect = higher value.
In assay [13] the test system is anti-desmoglein-3 scFv antibody binding to human DSG3. Description: blockers of pathogenic pemphigus antibody–desmoglein-3 binding – biochemical, validation compound set, bead-based, flow cytometry, pilot screen (AID 588368;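 active = binding below the plate cutoff, the plate median minus 3 SD, with a reading above zero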;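 note: signal is the median channel fluorescence of bead-bound GFP antibody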). To be noted: Protein G beads, DSG3-Fc, scFv-GFP binding, at 10 µM, stronger effect = lower value.
Assay [14] can be described thus: Nile Red efflux blockade in pump-expressing yeast – validation compound set, multiplex, phenotypic, pilot screen (AID 588506;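 active = efflux inhibition above 0.42, the validation set average plus 4 SD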;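 note: Nile Red retained in cells so higher fluorescence means more efflux inhibition; 0 = negative control wells and 1 = enniatin B 25 µM full block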). The conditions noted are these: S. cerevisiae pump-expressing triplex, Nile Red efflux flow cytometry; at 10 µM; stronger effect = higher value; the pumps come from Candida albicans.
The target in assay [15] is ATP-binding cassette sub-family B member 6 (Homo sapiens) (UniProt Q9NP58). Description: blockers of ABCB6-driven porphyrin uptake – K562-ABCB6 cells, flow cytometry, validation set, pilot screen (AID 588550;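 active = inhibition above the screen-wide mean plus 3 SD, about 51%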;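 note: 0% = DMSO wells and 100% = benzethonium chloride 70 µM positive control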). To be noted: K562-ABCB6 porphyrin accumulation, 1 h, at 10 µM, stronger effect = higher value.
Sequence of ATP-binding cassette sub-family B member 6 (Homo sapiens) (Q9NP58 whole entry, looked up): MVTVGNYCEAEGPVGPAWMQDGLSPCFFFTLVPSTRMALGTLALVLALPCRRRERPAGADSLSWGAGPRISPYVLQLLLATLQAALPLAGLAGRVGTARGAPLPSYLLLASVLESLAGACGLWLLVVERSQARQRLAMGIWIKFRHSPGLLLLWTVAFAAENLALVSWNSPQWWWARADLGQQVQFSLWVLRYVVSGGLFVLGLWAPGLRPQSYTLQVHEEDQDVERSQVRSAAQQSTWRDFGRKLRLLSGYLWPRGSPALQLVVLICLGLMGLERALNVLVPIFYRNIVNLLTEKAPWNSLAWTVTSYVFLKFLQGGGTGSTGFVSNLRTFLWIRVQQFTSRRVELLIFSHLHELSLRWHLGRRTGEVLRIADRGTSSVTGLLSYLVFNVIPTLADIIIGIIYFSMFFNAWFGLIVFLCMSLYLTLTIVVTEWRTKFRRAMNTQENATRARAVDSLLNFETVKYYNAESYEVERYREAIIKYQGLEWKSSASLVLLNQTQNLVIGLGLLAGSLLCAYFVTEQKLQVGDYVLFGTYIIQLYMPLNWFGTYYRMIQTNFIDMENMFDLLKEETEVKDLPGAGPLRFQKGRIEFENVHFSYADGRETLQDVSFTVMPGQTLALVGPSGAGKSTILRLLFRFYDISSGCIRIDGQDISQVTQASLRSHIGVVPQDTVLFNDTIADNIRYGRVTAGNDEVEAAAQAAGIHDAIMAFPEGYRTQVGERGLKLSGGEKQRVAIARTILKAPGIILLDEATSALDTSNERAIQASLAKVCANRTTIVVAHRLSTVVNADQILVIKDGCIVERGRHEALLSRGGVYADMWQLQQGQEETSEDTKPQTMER
Assay [16] can be described thus: AML differentiation inducers, ER-HoxA9 marrow cells – cell-based, GFP/MAC1 double positive, flow cytometry, validation set, primary screen (AID 588685;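 active = differentiation response of at least 50%, scaled between solvent and reference control, from cells with both markers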;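 note: compound exposure lasts four days before antibody staining and flow analysis; 0% = DMSO wells and 100% = 5 µM fulvestrant positive control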). The conditions noted are these: stronger effect = higher value, normalized: vehicle 0, fulvestrant 100.

Sequence of AP-2 complex subunit beta (Homo sapiens) (P63010 whole entry, looked up, the tested form may be a part, one chain of several): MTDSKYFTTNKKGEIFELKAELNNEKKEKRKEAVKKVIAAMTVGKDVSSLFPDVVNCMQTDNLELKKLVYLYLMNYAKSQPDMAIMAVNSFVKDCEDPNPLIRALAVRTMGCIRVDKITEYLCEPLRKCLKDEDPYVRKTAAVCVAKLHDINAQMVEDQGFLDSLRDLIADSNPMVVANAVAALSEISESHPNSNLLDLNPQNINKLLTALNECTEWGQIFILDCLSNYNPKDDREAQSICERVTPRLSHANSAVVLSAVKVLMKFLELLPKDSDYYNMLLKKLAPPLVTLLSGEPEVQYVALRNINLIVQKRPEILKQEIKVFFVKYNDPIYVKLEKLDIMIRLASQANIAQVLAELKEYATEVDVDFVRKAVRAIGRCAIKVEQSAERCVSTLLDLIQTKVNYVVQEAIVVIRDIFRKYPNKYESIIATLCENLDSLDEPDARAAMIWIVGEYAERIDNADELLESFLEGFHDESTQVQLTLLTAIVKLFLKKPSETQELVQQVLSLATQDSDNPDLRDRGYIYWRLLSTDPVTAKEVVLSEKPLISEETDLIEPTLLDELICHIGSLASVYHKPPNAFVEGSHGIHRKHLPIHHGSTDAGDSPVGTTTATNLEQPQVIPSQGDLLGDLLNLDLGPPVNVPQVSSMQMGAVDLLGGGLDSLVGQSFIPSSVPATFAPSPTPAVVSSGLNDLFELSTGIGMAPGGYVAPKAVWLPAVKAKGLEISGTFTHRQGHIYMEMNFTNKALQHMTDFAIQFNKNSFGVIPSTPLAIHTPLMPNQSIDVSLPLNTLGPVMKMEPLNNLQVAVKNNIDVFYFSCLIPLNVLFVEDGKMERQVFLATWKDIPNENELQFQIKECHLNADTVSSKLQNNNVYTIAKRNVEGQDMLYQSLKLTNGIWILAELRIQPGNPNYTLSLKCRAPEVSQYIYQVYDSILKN
Sequence of Beta-2 adrenergic receptor (Homo sapiens) (P07550 whole entry, looked up): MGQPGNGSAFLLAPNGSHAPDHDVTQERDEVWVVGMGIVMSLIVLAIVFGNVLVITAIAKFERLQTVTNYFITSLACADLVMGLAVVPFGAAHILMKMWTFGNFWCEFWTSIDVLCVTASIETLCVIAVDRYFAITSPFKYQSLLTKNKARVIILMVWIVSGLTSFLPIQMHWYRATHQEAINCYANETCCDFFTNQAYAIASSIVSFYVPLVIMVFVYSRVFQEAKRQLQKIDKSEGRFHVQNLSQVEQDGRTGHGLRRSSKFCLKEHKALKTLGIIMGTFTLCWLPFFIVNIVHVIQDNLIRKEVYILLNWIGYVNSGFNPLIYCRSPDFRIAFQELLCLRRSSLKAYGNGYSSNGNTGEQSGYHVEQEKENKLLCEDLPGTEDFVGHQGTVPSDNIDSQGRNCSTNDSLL

For the compound `CCOc1ccc2ccccc2c1C(=O)N[C@@H]1C(=O)N2[C@@H]1SC(C)(C)[C@@H]2C(=O)O`, the percent of DMSO control GFP in assay [1] was 101% (inactive). In addition, the GFP response vs DMSO in assay [2] is 112% (inactive); in [4] it was 85.5% (inactive). Moreover, the percent response of DMSO control in assay [3] was 93.1% (inactive). The GFP response, % of DMSO in [5] is 97.5% (inactive). Further, in [6], the double positive events stood at 67.6%. Moreover, in [6], the vesicle binding response is 994% (inactive). For the same compound, the inhibition in assay [7] was -3.57% (inactive); in assay [11], 17.1% (inactive); in [15] it was 8% (inactive). Besides, the superoxide response (% of plate) in [8] is 108% (inactive). In addition, the aptamer binding inhibition in assay [9] is 2% (inactive). For the same compound, the results for the response in assay [10] and in assay [12] were 1.55% (inactive) and 0.05% (inactive), respectively. Besides, the binding (% of control) in [13] was 95.5% (inactive). Further, the efflux inhibition (fraction of control) in [14] is 0.14 (inactive). In addition, the differentiation response in [16] is 11% (inactive).
As for `CC(C)(C)c1ccc(/C=C/C(=O)N2CCCCC2)cc1`, the percent of DMSO control GFP in assay [1] is 96.1% (inactive). The figures for the GFP response vs DMSO in assay [2] and in assay [4] were 103% (inactive) and 116% (inactive), respectively. In addition, in assay [3], the percent response of DMSO control was 78.7% (inactive). For the same compound, the GFP response, % of DMSO in assay [5] was 97.7% (inactive). The same compound yielded a double positive events in assay [6] of 59.2%. For the same compound, the vesicle binding response in [6] is 150% (inactive). The inhibition in assay [7] was 10.5% (inactive); in assay [11], 3.48% (inactive); in assay [15] it was 8% (inactive). Moreover, in assay [8], the superoxide response (% of plate) is 98.8% (inactive). Moreover, the aptamer binding inhibition in assay [9] is 1% (inactive). Also, the results for the response in assay [10] and in assay [12] were 46.6% (active) and -0.06% (inactive), respectively. The binding (% of control) in [13] is 98.4% (inactive). Further, the efflux inhibition (fraction of control) in [14] was 0.26 (inactive). In addition, the differentiation response in assay [16] was 8.8% (inactive).
`O=C(NC(=S)Nc1ccc(N2CCN(C(=O)c3ccccc3)CC2)cc1)c1cccs1`: in assay [1], the percent of DMSO control GFP is 96.3% (inactive). For the same compound, the GFP response vs DMSO was 126% (inactive) in assay [2] and 77% (inactive) in assay [4]. Further, the percent response of DMSO control in [3] was 116% (inactive). Besides, the GFP response, % of DMSO in assay [5] was 96.1% (inactive). Further, the double positive events in assay [6] turned out to be 51.4%. The vesicle binding response in assay [6] was 106% (inactive). The inhibition in assay [7] was -4.21% (inactive); in assay [11], -3.24% (inactive); in assay [15] it was 13% (inactive). In addition, the superoxide response (% of plate) in [8] is 101% (inactive). The aptamer binding inhibition in [9] is 0% (inactive). The response in assay [10] is -15.7% (inactive); in assay [12], 1.01% (inactive). Moreover, in assay [13], the binding (% of control) was 107% (inactive). The efflux inhibition (fraction of control) in assay [14] is -0.28 (inactive). Further, the differentiation response in assay [16] is -0.82% (inactive).
Regarding `NC(=O)c1ccccc1O`, the percent of DMSO control GFP in assay [1] is 103% (inactive). Also, the GFP response vs DMSO in assay [2] was 108% (inactive); in [4], 95.8% (inactive). In addition, in assay [3], the percent response of DMSO control was 92.8% (inactive). Besides, the GFP response, % of DMSO in assay [5] is 97.4% (inactive). In assay [6], this compound returned a double positive events of 64.5%. The vesicle binding response in assay [6] was 199% (inactive). The inhibition in [7] was 11.1% (inactive); in assay [11], 33.5% (inactive); in assay [15], 3% (inactive). Besides, the superoxide response (% of plate) in [8] is 95.9% (inactive). Besides, the aptamer binding inhibition in [9] is -1% (inactive). For the same compound, the response in [10] is 6.88% (inactive); in assay [12], -2.79% (inactive). In assay [13], the binding (% of control) is 100% (inactive). Also, the efflux inhibition (fraction of control) in assay [14] is 1.03 (active). Moreover, the differentiation response in assay [16] is 10.3% (inactive).
As to `Cc1c2c(nc3c(C)cccc13)OC(C)C2` (stereo not given), the percent of DMSO control GFP in assay [1] is 105% (inactive). Further, the values for the GFP response vs DMSO in assay [2] and in assay [4] were 100% (inactive) and 97.3% (inactive), respectively. For the same compound, in assay [3], the percent response of DMSO control is 112% (inactive). Also, the GFP response, % of DMSO in assay [5] is 103% (inactive). In assay [6], this compound yielded a double positive events of 52%. Besides, the vesicle binding response in [6] was 31.8% (active). In addition, the figures for the inhibition in [7], in assay [11] and in [15] were -3.57% (inactive), 2.14% (inactive) and 3% (inactive), respectively. Further, the superoxide response (% of plate) in [8] was 99.9% (inactive). Also, the aptamer binding inhibition in [9] is -2% (inactive). The response in assay [10] is -11.5% (inactive); in assay [12], 3.8% (inactive). For the same compound, the binding (% of control) in assay [13] is 97.6% (inactive). Also, the efflux inhibition (fraction of control) in [14] was 0.11 (inactive). Besides, in [16], the differentiation response was -9.53% (inactive).
